The text below walks through data of PubChem BioAssay (EPA / NIEHS).

Activity calls are given as the source filed them. How the source made its calls: active means hit-call score of the fitted dose curve at least 0.9, where 1 is the maximum; inactive means score below 0.9.

The test is described as follows: ATG_Ets_CIS: Attagene CIS-FACTORIAL HepG2 Assay for human Erythroblast Transformation Specific (ETS) (AID 2282941). The settings on record: HepG2 ETS cis-reporter transcription, actives raise or lower the signal. The procedure:
ATG_CIS is a cell-based, multiplexed-readout assay that uses HepG2, a human liver cell line, with measurements taken at 24 hours after chemical dosing in a 24-well plate.ATG_Ets_CIS is one of 52 assay component(s) measured or calculated from the ATG_CIS assay. It is designed to make measurements of mRNA induction, a form of inducible reporter, as detected with fluorescence intensity signals by Reverse transcription polymerase chain reaction (RT-PCR) and Capillary electrophoresis technology.Data from the assay component ATG_Ets_CIS was analyzed into 1 assay endpoint. This assay endpoint, ATG_Ets_CIS, was analyzed with bidirectional fitting relative to DMSO as the negative control and baseline of activity. Using a type of inducible reporter, measures of mRNA for gain or loss-of-signal activity can be used to understand the reporter gene at the transcription factor-level as they relate to the gene ETS1. Furthermore, this assay endpoint can be referred to as a primary readout, because this assay has produced multiple assay endpoints where this one serves a reporter gene function. To generalize the intended target to other relatable targets, this assay endpoint is annotated to the dna binding intended target family, where the subfamily is winged helix-turn-helix.
Human liver HepG2 cells are transiently transfected with multiple reporter transcription units (MRTUs) in 6-well plates using FuGene 6 reagent (Roche; 3 ml FuGene/1 mg DNA). The MRTU constructs are regulated by a cis-regulating element (promoter). […] A major difference between the CIS and TRANS system is that in CIS activities of endogenous TFs are measured, whereas the TRANS assay evaluates changes in activities of exogenous, chimeric NR-Gal4 proteins. […] At the end of 24 hour incubation, total RNA was isolated using TriZol reagent (Invitrogen). The isolated RNA is then reverse-transcribed using oligo(dT) primer and Mo-MLV reverse transcriptase (Invitrogen) with DNAse I (Ambion) treatment for 30 min. The one-tenth of the produced cDNA was amplified by PCR using Taq DNA polymerase (Invitrogen) and two reporter sequence-specific primers. The PCR products were fluorescently labeled by primer extension with 6-arboxyfluorescein (6-FAM) 5'-labeled reporter sequence-specific primer (2 min at 95 C, 20 s at 68 C and 10 min at 72 C) and these products were digested with 5U of HpaI (New England Biolabs) for 2h at 37 C. The fragments were purified using Qiaquick PCR columns (Qiagen), analyzed on an ABI 3130xL genetic analyzer (Applied Biosystems) with peak positions identified by using a set of X-rhodamine (ROX)-labeled MapMarker1000 molecular weight standards (BioVentures). The raw capillary electrophoresis data was processed using Attagraph software (Attagene).
In the case of `CC1(C)OC[C@@H]2O[C@@]3(C(=O)O)OC(C)(C)O[C@H]3[C@@H]2O1`, the outcome was inactive.
Still for that read-out and setting: then `CC(=O)C(=O)O`, with “inactive”; and `CC(C)=CCC/C(C)=C/COC=O`, with “inactive”.
The same measure, in the same setting: then `Fc1c(F)c(F)c(Br)c(F)c1F`, with “inactive”; and `CSc1nnc(C(C)(C)C)c(=O)[nH]1`, with “inactive”; and `Clc1ccc(Cl)c(Cl)c1Cl`, with “inactive”.
The same measure, in the same setting: under `Cc1cccc(Nc2ccccc2C(=O)O)c1C` stands “inactive”.
As for `CCCC(=O)c1cc(O)c(O)cc1O`, the result was inactive.
Still for that read-out and setting: then `COCCCOc1ccnc(CS(=O)c2nc3ccccc3[nH]2)c1C` (stereo not given), with “inactive”; and `O=[N+]([O-])c1ccc(C=Cc2ccc([N+](=O)[O-])cc2S(=O)(=O)O)c(S(=O)(=O)O)c1`, with “inactive”; and `CC(C=O)Cc1ccc(C(C)C)cc1` (stereo not given), with “inactive”.
On the same count and under the same terms, under `CC(C)(C)c1n[nH]c(=S)n(N)c1=O` stands “inactive”.
On the same count and under the same terms, under `CC(C)(C)C(=O)c1ccccc1` stands “inactive”; under `C=CC[N+](C)(C)CC=C`, “inactive”.
Consider `O=C(O)Cc1cccc2ccccc12`, for which the outcome was inactive.
Take `CSc1nc(NC2CC2)nc(NC(C)(C)C)n1`: the call was inactive.
The same measure, in the same setting: under `O=C1NC(=O)c2ccccc21` stands “inactive”.
The same measure, in the same setting: under `O=C(O)CN(CCN(CC(=O)O)CC(=O)O)CCN(CC(=O)O)CC(=O)O` stands “inactive”; under `CC1(C)[C@H](C(=O)OCc2cccc(Oc3ccccc3)c2)[C@@H]1C=C(Cl)Cl`, “inactive”; under `C=C(C)C(=O)NCCCN(C)C`, “inactive”.
As for `BrC1CCC(Br)C(Br)CCC(Br)C(Br)CCC1Br` (stereo not given), the AC50 was 143 µM (active).
In the case of `CCCC/C=C\CCCCCCCCCC=O`, the compound was called inactive.
Turning to `C=CC(=O)OCCn1c(=O)n(CCOC(=O)C=C)c(=O)n(CCOC(=O)C=C)c1=O`, the call was inactive.
The same measure, in the same setting: then `CCCOCC(C)O` (stereo not given), with “inactive”.
`C#C[C@]1(O)CC[C@H]2[C@@H]3CCC4=Cc5oncc5C[C@]4(C)[C@H]3CC[C@@]21C`: the AC50 was 26.1 µM (active).
With `CC(C)Oc1ccccc1O`, the call was inactive.
Still for that read-out and setting: under `O=C(COc1ccc(Cl)cc1)N1CCN(Cc2ccc3c(c2)OCO3)CC1` stands “inactive”; under `CC1(C)C(=O)N(Br)C(=O)N1Cl`, “inactive”; under `C[C@H]1C[C@H]2[C@@H]3CCC4=CC(=O)C=C[C@]4(C)[C@@]3(F)[C@@H](O)C[C@]2(C)[C@@]1(O)C(=O)COP(=O)(O)O`, “inactive”.
The same measure, in the same setting: under `CC(CC(C)(C)C)CC(C)(C)CC(C)(C)C` (stereo not given) stands “inactive”.
As for `NCCNCCN`, the call was inactive.
On the same count and under the same terms, under `OC1C(O)C(O)C(O)C(O)C1O` (stereo not given) stands “inactive”; under `CCCC[n+]1ccccc1`, “inactive”; under `ClCCCl`, “inactive”.
Still for that read-out and setting: then `CC1CCC(C(C)CS)CC1S` (stereo not given), with “inactive”; and `O=C(O)c1ccc([N+](=O)[O-])cc1`, with “inactive”.
Regarding `Clc1nc(C(Cl)(Cl)Cl)c(Cl)c(Cl)c1Cl`, the AC50 is 54.2 µM (active).
With `CO[Si](C)(OC)c1ccccc1`, the compound was called inactive.
Consider `O=S(=O)(O)c1ccc(O)c2ncccc12`, for which the compound was called inactive.
On the same count and under the same terms, then `CO[Si](CCCn1c(=O)n(CCC[Si](OC)(OC)OC)c(=O)n(CCC[Si](OC)(OC)OC)c1=O)(OC)OC`, with “inactive”.

A word on the AC50: it is the midpoint of the concentration-response curve, whichever way the signal moves.
